Compound activity deposited in PubChem BioAssay by National Center for Advancing Translational Sciences (NCATS).
TDP1 cell CPT: DT40-hTDP1 cell growth loss with CPT | Potency, µM (highest dose often 46.2 µM), without a hit: top-dose activity change, negative = growth inhibition, actives largely listed as inhibitors | hit rate 12% among 420,000 | chicken DT40 Tdp1-/-;hTDP1 cells + 20 nM CPT, ATP luminescence, 48 h | AID 686979; further: potency means the concentration at half of the fitted maximal effect; on the % scale 0 is the no-effect control and ±100 the full control effect; nearly all actives have a fitted effect of over 55% in size
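Cell growth measured by CellTiter-Glo luminescence after a minimum 48 h, 37 C compound exposure with 20 nM CPT in Tdp1-knockout DT40 cells stably expressing hTDP1, seeded 400/well; qHTS titration format.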
HepG2 viability: kills HepG2 cells in TGF-b inhibitor counter-screen | HepG2 CAGA-GFP viability, ATP luminescence, 18 h | Potency, µM (highest dose often 46.1 µM), inactives show at the highest dose activity change, negative = cytotoxicity, hits mostly cytotoxic | hit rate 0.76% among 410,000; further: potency means the concentration at half of the fitted maximal effect
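CellTiter-Glo luminescence gave cytotoxicity after 18 hours at 37 degrees C. The cells were HepG2 CAGA-GFP in 1% FBS DMEM, stimulated with 500 pg/mL TGF-beta after compound addition. %Activity was normalised to no-cell wells (complete cell-killing) and DMSO (no toxicity), and curves were fitted and classified.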
TDP1 cell noCPT: qHTS for Inhibitors of human tyrosyl-DNA phosphodiesterase 1 (TDP1): qHTS in cells in absence of CPT; Potency, µM (top dose mostly 46.2 µM), for inactives: at the top dose activity change, negative = growth inhibition, hits mostly inhibitors; hit rate 15% among 420,000; DT40 Tdp1-/- hTDP1 cells, no CPT, ATP luminescence, 48 h; further: potency means the concentration at half of the fitted maximal effect; on the % scale 0 is the no-effect control and ±100 the full control effect; nearly all actives have a fitted effect of over 55% in size
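No-CPT arm: Tdp1-/-;hTDP1 DT40 cells (400/well) plus compounds, incubated ≥48 hr at 37 °C. Readout CellTiter-Glo luminescence.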
IL-1B inflam inh: blocks inflammasome-driven IL-1 beta release | THP-1 LPS/ATP IL-1B secretion, AlphaLISA, 16 h; hits give low values | activity change, % at 57.5 µM | hit rate 4.7% among 360,000 | AID 743279; in the data active means activity change below about -50%; inconclusive means mostly about -30% to -49%; further: on the % scale 0 is the no-effect control and ±100 the full control effect
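Secreted IL-1B measured by AlphaLISA bead assay after 16 h compound exposure of THP-1 cells; compounds (final up to 57.5 uM) added 1 h before LPS (250 ng/mL) and ATP (1.25 mM) stimulation; lower signal means less secretion.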
TGFb inhibitor: TGF-b pathway inhibition. HepG2 CAGA-GFP TGF-b/SMAD3 reporter, GFP fluorescence, 18 h; TGF-beta stimulated, 500 pg/mL final. AID 588855. hit rate 1.2% among 410,000. Potency, µM (series often up to 46.1 µM), without a hit: at the highest dose activity, negative = inhibition, actives largely listed as inhibitors; further: potency means the concentration at half of the fitted maximal effect; on the % scale 0 is the no-effect control and ±100 the full control effect; nearly all actives have a fitted effect of over 65% in size
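Using HEPG2 CAGA-GFP reporter cells at 1000 cells/well, we pinned test compounds, stimulated with recombinant TGF-beta (500 pg/mL final) and measured total well GFP after 18 h.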
TDP1 block: inhibitors of human tyrosyl-DNA phosphodiesterase TDP1. hit rate 0.28% among 350,000. Q9NUW8. recombinant TDP1, AlphaScreen DNA substrate cleavage. Potency, µM (highest dose often 130 µM), without a hit: at the highest dose activity change, negative = inhibition, actives largely listed as inhibitors; further: potency means the concentration at half of the fitted maximal effect; on the % scale 0 is the no-effect control and ±100 the full control effect; nearly all actives have a fitted effect of over 40% in size
Target sequence (Q9NUW8 whole entry, looked up): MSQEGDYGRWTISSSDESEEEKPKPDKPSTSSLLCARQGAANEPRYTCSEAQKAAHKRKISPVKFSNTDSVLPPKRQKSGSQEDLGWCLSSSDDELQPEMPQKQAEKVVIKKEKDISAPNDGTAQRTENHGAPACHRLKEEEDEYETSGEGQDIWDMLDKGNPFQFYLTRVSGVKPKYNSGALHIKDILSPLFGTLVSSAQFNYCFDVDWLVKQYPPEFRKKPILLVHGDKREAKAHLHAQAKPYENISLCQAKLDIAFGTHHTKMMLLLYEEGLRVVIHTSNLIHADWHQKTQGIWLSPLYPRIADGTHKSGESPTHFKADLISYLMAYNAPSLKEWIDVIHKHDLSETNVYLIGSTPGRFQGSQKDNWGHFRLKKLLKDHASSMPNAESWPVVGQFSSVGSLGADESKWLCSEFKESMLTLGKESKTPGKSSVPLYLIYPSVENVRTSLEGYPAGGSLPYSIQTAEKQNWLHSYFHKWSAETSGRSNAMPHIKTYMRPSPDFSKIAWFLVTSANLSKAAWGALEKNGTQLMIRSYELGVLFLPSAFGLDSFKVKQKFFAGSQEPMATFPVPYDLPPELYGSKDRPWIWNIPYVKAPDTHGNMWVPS
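Signal: AlphaScreen proximity between streptavidin donor and anti-FITC acceptor beads on intact substrate. Reaction: Tdp1 1 nM, substrate 15 nM final, 5 min RT after 15 min compound preincubation.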
* marks the source's active call; other numbers are inactive results; ? = inconclusive; nt = no result shown; ! = not active in a repeat. In the library only some 19% were active in any assay of this set; here they are far more common. Unless noted, the call rests on the fitted dose curve; in most records, active means well fitted curve in the direction sought with a large enough effect; inconclusive means small, poorly fitted or top-dose-only effect, or another doubt; inactive means no such curve, though single readings can be large; an effect the other way counts as inactive or inconclusive.

SMILES	TDP1 cell CPT	HepG2 viability	TDP1 cell noCPT	IL-1B inflam inh	TGFb inhibitor	TDP1 block
CC(C)OC(=O)c1cn(-c2ccccc2)nc1-c1ccco1	?	-35%	?	-90*	-19%	-3%
O=S(=O)(c1cc(C(F)(F)F)ccc1Cl)N1CCN(c2ncnc3ccccc23)CC1	2.1µM*	-1%	2.1µM*	-16	-30%	0%
COc1cccc(NC(=O)C2(C)CCN2C(=O)Cc2ccc(C(C)C)cc2)c1 (configuration not stated)	18µM*	-11%	?	20	-3%	nt
CCN1CCCC1CN(Cc1cc2ccc(C)c(C)c2[nH]c1=O)C(=O)Nc1ccccc1OC (configuration not stated)	18µM*	-30%	?	?	?	5%
O=C(Nc1c(-c2ccc3c(c2)OCO3)[nH][nH]c1=O)c1ccc2c(c1)OCO2	-8%	-11%	-17%	5	-10%	nt
CCCCCCCCCC(=O)N[C@H](CN1CCOCC1)[C@H](O)c1ccccc1	?	-14%	23µM*!	-13	-15%	7%
Cc1ccc(OCC(=O)N2CCOCC2)cc1C	9%	2%	1%	0	0%	6%
CN(C)C(=O)CCc1nc(-c2ccc(C(C)(C)C)cc2)no1	16µM*	-7%	21µM*	-15	7%	0%
CCn1cc2nc(SCc3cc(C)ccc3C)n(Cc3ccc(Cl)cc3)c(=O)c2n1	?	0%	?	nt	?	5%
O=C(CSc1cn(CC(=O)N2CCCC2)c2ccccc12)Nc1ccc(Cl)cc1	?	-32%	?	nt	?	-8%
COc1ccc(C)cc1NC(=O)CN1CCN(c2ccc(F)cc2)CC1	21µM*	-50%	23µM*	-12	-14%	3%
CNc1nnc(C(F)(F)F)s1	5%	1%	-4%	nt	-17%	3%
NC(=O)C1CCN(C(=O)COc2ccc3ccc(=O)oc3c2)CC1	-4%	-6%	-3%	5	-14%	nt
CCc1ccccc1Nc1nc2ccccc2n2cnnc12	?	3%	?	nt	-6%	2%
Cc1c(Cl)cccc1NC(=O)CSc1nc(=O)[nH]c2c1CCCC2	21µM*	-11%	21µM*	nt	?	0%
O=C(c1ccco1)N1CCCC(c2nc3c(nnn3Cc3ccc(F)cc3)c(=O)[nH]2)C1 (configuration not stated)	5%	-15%	-8%	-10	9%	11%
O=C(Nc1c(C(=O)Nc2ccc(F)cc2)oc2ccccc12)c1cc2ccccc2o1	?	-9%	18µM*	nt	6%	-6%
CS(=O)(=O)N1CCN(C(=O)C(Sc2ccccc2)c2ccccc2)CC1 (configuration not stated)	-28%	-3%	-26%	5	1%	1%
Cc1cc(O)c(C(=O)/C=C/c2ccccc2O)c(=O)o1	23µM*	-23%	29µM*	?	-11%	nt
CC1=CN2C(=N)/C(=C\c3cn(CCCOc4ccccc4)c4ccccc34)C(=O)N=C2S1	15µM*	-27%	?	-2	-9%	5%
Cc1ccc(C2(C)NC(=O)N(CC(=O)N3c4ccccc4NC(=O)CC3C)C2=O)cc1 (configuration not stated)	-18%	9%	20%	4	20%	1%
O=C(CC(C(=O)c1ccccc1)c1ccccc1)c1ccccc1 (configuration not stated)	?	1%	21µM*	?	6%	nt
CN1CCN(c2nc3c(c(=O)n(C)c(=O)n3C)n2Cc2ccccc2Cl)CC1	-21%	-1%	13%	-16	7%	6%
Cn1c(=O)n(Cc2ccccc2)c(=O)c2c1nc1n2CCN1c1ccccc1	-12%	-27%	-16%	nt	1%	3%
CN1CCN(C(=O)c2cc3ccccc3[nH]2)CC1	6%	-20%	-16%	9	4%	nt
SMILES	TDP1 cell CPT	HepG2 viability	TDP1 cell noCPT	IL-1B inflam inh	TGFb inhibitor	TDP1 block
CN(C)c1ccc(-c2cc(C3C4C=CCCC4(C)C(=O)N3Cc3ccccc3)ccc2F)cc1 (configuration not stated)	nt	7%	nt	nt	2%	22%
CC(C)(C)c1ccc(O)c(O)c1	34µM*	-31%	?	-81*	-3%	1%
c1ccc(Nc2nc(NCC3CCCO3)c3ccccc3n2)cc1 (configuration not stated)	3.7µM*	-18%	3.3µM*	-101*	?	6%
COc1ccc(C2Nc3ccc(NC(C)=O)cc3C(=O)N2Cc2ccccc2)cc1COc1ccc(NC(C)=O)cc1 (configuration not stated)	?	nt	18µM*	nt	nt	-2%
CN(C)c1ccc(CNC(=O)CCc2ccc(S(=O)(=O)N3CCCCCC3)cc2)cc1	?	-15%	15µM*	-64*	6%	4%
Cc1nn(S(=O)(=O)c2ccc(Cl)cc2)c(C)c1S(=O)(=O)N1CCCCCC1	1%	8%	-14%	nt	27%	-2%
CCOC(=O)c1sc(-c2ccc(Cl)cc2)nc1O	19%	2%	1%	2	-2%	3%
O=C(CNC(=O)c1ccc2c(c1)OCCO2)N/N=C/c1ccc(O)cc1O	?	-17%	18µM*	10	?	8%
COc1cccc(CNC(=O)CN2C(=O)COc3ccc(S(=O)(=O)N4CCC(C)CC4)cc32)c1	-26%	-1%	-6%	-24	-6%	3%
O=C(Cc1ccc(NC(=O)N2CCCCc3ccccc32)cc1)NCc1ccccc1	23µM*	-4%	23µM*	nt	0%	-1%
CN(Cc1ccccc1)c1nc(-c2ccc(F)cc2)cc(C(F)(F)F)n1	?	-20%	?	nt	5%	22µM*
CCN1CCN(c2cc(C(C)C)nc3c(-c4ccccc4)c(C)nn23)CC1	12µM*	-94%	21µM*	nt	?	nt
